Test results from PubChem BioAssay.
The source made the active and inactive calls.

Columns and labels:
[1] = binders of probe aFSTL3 on microarray, primary screen, stem cell growth factor project, biochemical, small-molecule microarray, fluorescence 635/667 (AID 1064); conditions: higher = more signal;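 note: measures binding of the biotinylated anti-FSTL3 antibody to printed compounds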
[2] = binders from COS7 lysate, DM2A8 probe, primary screen, torsin A project, cell lysate, small-molecule microarray, fluorescence 635/667 (AID 1065); conditions: higher = more signal, COS7 lysate expressing mutant human TOR1A
[3] = binders of probe aFGF2 on microarray, primary screen, stem cell growth factor project, biochemical, small-molecule microarray, fluorescence 635/667 (AID 1067); conditions: higher = more signal;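 note: measures binding of biotinylated aFGF2 protein to printed compounds on slides; z-score merges feature fluorescence and signal-to-noise across triplicate slides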
[4] = binders of probe aFGF10 on microarray, primary screen, stem cell growth factor project, biochemical, small-molecule microarray, fluorescence 635/667 (AID 1071); conditions: higher = more signal;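 note: score merges 667 nm spot intensity and signal to noise from triplicate slides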
[5] = molecular target: Neurogenic locus notch homolog protein 2 (Homo sapiens) (UniProt Q04721); experiment: Notch2 binders on small-molecule microarrays, primary screen, biochemical, small-molecule microarray, 635 nm fluorescence, stem cell growth factors (AID 1073); conditions: Notch2 binding, higher = more signal
[6] = molecular target: Pro-neuregulin-1, membrane-bound isoform (Homo sapiens) (UniProt Q02297); experiment: NRG1 binders on small-molecule microarrays, primary screen, psychiatric disease protein project, biochemical, small-molecule microarray, fluorescence 635/667 (AID 1075); conditions: NRG1 binding, 635 nm fluorescence, higher = more signal;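 note: score combines 667 nm spot fluorescence with signal to noise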
Sequence of Pro-neuregulin-1, membrane-bound isoform (Homo sapiens) (Q02297 whole entry, looked up, the tested form may be a part, canonical isoform): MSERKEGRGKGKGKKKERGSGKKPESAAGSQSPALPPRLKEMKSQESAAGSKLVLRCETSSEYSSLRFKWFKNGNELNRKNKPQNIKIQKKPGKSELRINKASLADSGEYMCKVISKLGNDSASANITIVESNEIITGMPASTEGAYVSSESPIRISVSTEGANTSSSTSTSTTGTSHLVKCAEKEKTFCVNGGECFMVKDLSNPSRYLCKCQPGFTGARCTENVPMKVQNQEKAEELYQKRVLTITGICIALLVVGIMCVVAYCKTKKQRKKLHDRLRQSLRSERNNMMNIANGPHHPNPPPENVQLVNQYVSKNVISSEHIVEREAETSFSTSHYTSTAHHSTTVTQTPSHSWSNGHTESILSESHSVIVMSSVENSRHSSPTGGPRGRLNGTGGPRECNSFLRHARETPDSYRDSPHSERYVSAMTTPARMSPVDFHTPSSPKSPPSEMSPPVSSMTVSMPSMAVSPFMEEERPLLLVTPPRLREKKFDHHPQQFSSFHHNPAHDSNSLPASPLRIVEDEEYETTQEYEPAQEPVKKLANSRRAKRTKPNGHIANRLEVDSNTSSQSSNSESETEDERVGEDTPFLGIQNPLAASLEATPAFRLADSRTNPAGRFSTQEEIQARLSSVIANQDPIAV

[7] = system: Neuregulin-1 EGF-like domain; experiment: binders of neuregulin-1 EGF-like domain, primary screen, biochemical, small-molecule microarray, 635 nm fluorescence (AID 1081); conditions: small-molecule microarray binding, higher = more signal;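 note: binding of the protein to compounds printed on small-molecule microarray slides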
[8] = FRG1 promoter luciferase signal modulators, primary screen, FRG1 inhibition for FSHD, cell-based, C2C12 myotubes, firefly/Renilla luciferase, luminescence (AID 1084); conditions: higher = more signal, called active from +8 up or from −8 down
[9] = binders of probe aFST on microarray, primary screen, stem cell growth factor project, biochemical, small-molecule microarray, fluorescence 635/667 (AID 1086); conditions: higher = more signal;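 note: score merges 667 nm fluorescence with signal-to-noise of each printed compound spot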
[10] = binders of probe aHhip on microarray, primary screen, stem cell growth factor project, biochemical, small-molecule microarray, fluorescence 635/667 (AID 1087); conditions: higher = more signal;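 note: score merges spot fluorescence at 667nm with spot signal to noise ratio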
[11] = system: PRMT1 (protein arginine N-methyltransferase 1); experiment: PRMT1 binders on small-molecule microarrays, primary screen, biochemical, small-molecule microarray, 635 nm fluorescence (AID 1088); conditions: small-molecule microarray binding, higher = more signal;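 note: binding of Prmt1 protein to compounds spotted on small-molecule microarray slides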
[12] = yeast growth modulation, basal conditions, primary screen, YJM789 clinical isolate, OD600, 24 h (AID 1089);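 note: growth of clinical yeast isolate S. cerevisiae YJM 789 seeded 1000 cells per well; test concentration not given here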; conditions: S. cerevisiae YJM789 growth, higher = more signal, called active from +8 up or from −8 down
[13] = fission yeast growth modulation, primary screen, strain 972, OD600, 24 h, no modulator (AID 1090);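 note: basal condition with compound alone and no growth modifier present; test concentration not given here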; conditions: S. pombe 972 growth, higher = more signal, called active from +8 up or from −8 down
[14] = S. cerevisiae growth modulation with rapamycin, primary screen, strain BY4716, OD600, 96 h (AID 1091); conditions: higher = more signal, called active from +8 up or from −8 down; note: test concentration not given here
[15] = molecular target: Torsin-1A-interacting protein 2 (Homo sapiens) (UniProt Q8NFQ8); experiment: LULL1 binders on small-molecule microarray, primary screen, cell lysate, human LULL1 lysate, 635/667 nm fluorescence (AID 1092); conditions: hLULL1 lysate binding, 635 nm fluorescence, higher = more signal;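 note: probe is lysate of COS7 cells overexpressing human LULL1; score merges per-feature 667 nm fluorescence with signal-to-noise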
Sequence of Torsin-1A-interacting protein 2 (Homo sapiens) (Q8NFQ8 whole entry, looked up): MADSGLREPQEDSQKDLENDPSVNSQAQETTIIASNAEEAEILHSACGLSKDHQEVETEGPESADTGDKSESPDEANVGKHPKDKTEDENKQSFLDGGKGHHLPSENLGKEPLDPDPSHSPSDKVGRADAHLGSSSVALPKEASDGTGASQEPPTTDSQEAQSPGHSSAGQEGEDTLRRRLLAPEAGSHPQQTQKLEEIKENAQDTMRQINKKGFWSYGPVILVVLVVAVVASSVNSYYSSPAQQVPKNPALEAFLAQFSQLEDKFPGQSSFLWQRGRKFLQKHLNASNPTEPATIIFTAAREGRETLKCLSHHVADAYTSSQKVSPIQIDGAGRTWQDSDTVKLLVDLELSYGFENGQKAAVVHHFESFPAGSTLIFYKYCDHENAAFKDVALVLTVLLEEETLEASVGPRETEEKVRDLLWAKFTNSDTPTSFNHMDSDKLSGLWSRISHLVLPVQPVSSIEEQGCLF

[16] = E. coli growth modulation, two-sided OD650, primary screen, E. coli filamentation project, strain DRC41, 24 h (AID 1093); conditions: OD650, 24 h, higher = more signal, called active from +8 up or from −8 down;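 note: MC1000 strain lacking acrAB efflux and sulA so SOS filamentation is blocked; test concentration not given here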
[17] = small-molecule microarray binders of probe aLefty2, primary screen, biochemical, biotinylated probe, 635/667 nm fluorescence (AID 1094); conditions: higher = more signal;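 note: score merges spot fluorescence near 667 nm with spot signal-to-noise ratio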
[18] = system: Noggin (protein binding on small-molecule microarray); experiment: Noggin binders on small-molecule microarray, primary screen, biochemical, 635/667 nm fluorescence (AID 1095); conditions: 635 nm fluorescence, higher = more signal;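 note: score merges 667 nm feature fluorescence with signal to noise over triplicate slides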
[19] = molecular target: Neurogenic locus notch homolog protein 3 (Homo sapiens) (UniProt Q9UM47); experiment: NOTCH3 binders on small-molecule microarray, primary screen, biochemical, 635/667 nm fluorescence (AID 1096); conditions: NOTCH3 binding, 635 nm fluorescence, higher = more signal
Sequence of Neurogenic locus notch homolog protein 3 (Homo sapiens) (Q9UM47 whole entry, looked up): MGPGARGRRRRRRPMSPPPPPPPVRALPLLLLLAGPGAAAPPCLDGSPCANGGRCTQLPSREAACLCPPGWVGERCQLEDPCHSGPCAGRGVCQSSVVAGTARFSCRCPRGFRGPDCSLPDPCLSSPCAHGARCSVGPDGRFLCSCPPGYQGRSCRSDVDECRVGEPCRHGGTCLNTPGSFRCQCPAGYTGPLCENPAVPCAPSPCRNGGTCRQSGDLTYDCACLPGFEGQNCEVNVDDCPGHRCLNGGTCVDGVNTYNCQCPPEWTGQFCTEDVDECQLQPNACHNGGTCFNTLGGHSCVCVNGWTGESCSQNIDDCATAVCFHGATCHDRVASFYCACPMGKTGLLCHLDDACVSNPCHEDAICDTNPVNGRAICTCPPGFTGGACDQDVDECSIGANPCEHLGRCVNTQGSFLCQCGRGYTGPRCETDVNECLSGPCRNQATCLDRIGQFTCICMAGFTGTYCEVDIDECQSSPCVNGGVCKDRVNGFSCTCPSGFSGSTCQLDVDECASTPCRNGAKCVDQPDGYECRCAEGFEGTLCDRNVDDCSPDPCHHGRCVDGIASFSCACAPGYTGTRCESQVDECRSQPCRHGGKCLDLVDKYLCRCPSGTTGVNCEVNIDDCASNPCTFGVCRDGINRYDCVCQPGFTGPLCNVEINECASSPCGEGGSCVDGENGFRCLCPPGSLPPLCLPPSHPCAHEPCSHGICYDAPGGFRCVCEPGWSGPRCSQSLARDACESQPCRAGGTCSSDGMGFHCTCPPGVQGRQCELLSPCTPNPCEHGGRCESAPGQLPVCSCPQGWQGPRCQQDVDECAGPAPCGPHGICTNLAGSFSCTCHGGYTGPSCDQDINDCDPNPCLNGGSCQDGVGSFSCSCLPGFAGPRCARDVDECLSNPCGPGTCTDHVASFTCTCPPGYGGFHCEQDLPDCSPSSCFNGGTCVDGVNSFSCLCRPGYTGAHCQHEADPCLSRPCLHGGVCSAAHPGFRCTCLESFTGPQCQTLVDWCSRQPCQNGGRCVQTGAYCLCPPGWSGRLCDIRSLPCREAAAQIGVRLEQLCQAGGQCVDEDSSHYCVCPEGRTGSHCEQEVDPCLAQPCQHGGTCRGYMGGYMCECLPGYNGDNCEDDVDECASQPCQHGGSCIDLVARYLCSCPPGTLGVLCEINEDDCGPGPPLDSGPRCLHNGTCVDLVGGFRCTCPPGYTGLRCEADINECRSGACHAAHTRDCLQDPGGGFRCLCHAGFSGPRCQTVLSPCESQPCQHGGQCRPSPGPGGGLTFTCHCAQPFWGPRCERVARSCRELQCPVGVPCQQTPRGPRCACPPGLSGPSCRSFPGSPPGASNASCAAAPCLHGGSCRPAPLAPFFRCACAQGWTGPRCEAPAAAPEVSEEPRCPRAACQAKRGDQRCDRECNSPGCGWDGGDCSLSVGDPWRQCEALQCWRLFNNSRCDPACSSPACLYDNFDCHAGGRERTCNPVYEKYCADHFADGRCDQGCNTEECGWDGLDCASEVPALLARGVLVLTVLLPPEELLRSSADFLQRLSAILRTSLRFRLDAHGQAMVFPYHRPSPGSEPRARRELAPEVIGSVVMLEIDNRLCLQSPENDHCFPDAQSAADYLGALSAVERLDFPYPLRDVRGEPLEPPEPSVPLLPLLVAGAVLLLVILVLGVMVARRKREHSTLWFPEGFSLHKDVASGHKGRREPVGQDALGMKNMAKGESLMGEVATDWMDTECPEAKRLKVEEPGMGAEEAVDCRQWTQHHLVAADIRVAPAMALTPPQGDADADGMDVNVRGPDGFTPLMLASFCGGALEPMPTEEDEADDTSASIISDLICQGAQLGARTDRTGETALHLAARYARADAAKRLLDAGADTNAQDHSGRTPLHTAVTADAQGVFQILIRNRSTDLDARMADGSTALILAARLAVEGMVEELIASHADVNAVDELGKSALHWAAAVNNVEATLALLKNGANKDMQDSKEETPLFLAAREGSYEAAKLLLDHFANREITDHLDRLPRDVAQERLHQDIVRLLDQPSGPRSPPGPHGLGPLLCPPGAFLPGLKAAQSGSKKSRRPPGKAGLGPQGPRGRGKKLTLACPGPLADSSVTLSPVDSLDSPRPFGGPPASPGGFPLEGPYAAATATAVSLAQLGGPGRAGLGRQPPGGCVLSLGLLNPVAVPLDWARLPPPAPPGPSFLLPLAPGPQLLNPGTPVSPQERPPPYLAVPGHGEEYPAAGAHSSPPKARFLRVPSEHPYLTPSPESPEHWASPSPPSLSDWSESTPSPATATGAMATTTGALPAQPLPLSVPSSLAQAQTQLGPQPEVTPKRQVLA

[20] = small-molecule microarray binders of probe aEGFR, primary screen, biochemical, biotinylated probe, 635/667 nm fluorescence (AID 1097); conditions: higher = more signal;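 note: probe is a biotinylated anti-EGFR antibody binding compounds printed on slides; score combines fluorescence near 667 nm and signal to noise of each spot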

Structure (SMILES)	composite z-score [1]	composite z-score [2]	composite z-score [3]	composite z-score [4]	composite z-score [5]	composite z-score [6]	composite z-score [7]	z-score [8]	composite z-score [9]	composite z-score [10]	composite z-score [11]	z-score [12]	z-score [13]	z-score [14]	composite z-score [15]	z-score [16]	composite z-score [17]	composite z-score [18]	composite z-score [19]	composite z-score [20]
Cc1ccc(S[C@]2(C(=O)NC3CC3)CC(=O)N(Cc3ccccc3C(F)(F)F)[C@@H]2c2ccc(CO)cc2I)cc1	1.38	0.15	-0.0139	0.152	-1.13	0.37	1.2	-0.967 (inactive)	0.0584	0.219	0.279	-1.31 (inactive)	-4.68 (inactive)	2.34 (inactive)	1.1	-0.195 (inactive)	0.244	-0.536	-0.654	-0.0899
C#CCN1C(C(=O)OCC)OC[C@H]1c1ccccc1 (stereo not given in full)	-0.551	2.59	-0.128	0.389	0.678	0.0354	-0.143	-1.77 (inactive)	-0.0006	-0.492	0.52	-1.51 (inactive)	-2.08 (inactive)	-1.95 (inactive)	3.77	1.92 (inactive)	-0.205	0.671	0.804	-0.109
COc1ccc(C#Cc2ccc3c(c2)[C@]2(C(=O)N3)[C@H](c3ccc(O)cc3)N3[C@H](c4ccccc4)[C@H](c4ccccc4)OC(=O)[C@H]3[C@@H]2C(N)=O)cc1	0.573	0.395	0.0519	0.889	-0.695	1.68	0.785	0.532 (inactive)	-0.235	-0.24	0.632	1.46 (inactive)	-1.02 (inactive)	2.73 (inactive)	2.14	1.68 (inactive)	-0.2	-0.877	-0.854	-0.401
C=CCNC(=O)[C@@H]1[C@H]2C(=O)O[C@H](c3ccccc3)[C@H](c3ccccc3)N2[C@H](c2ccc(O)cc2)[C@@]12C(=O)N(C(=O)OCCOC)c1ccc(C#Cc3ccc(OC)cc3)cc12	-0.828	0.974	-0.0761	0.856	1.34	1.41	1.16	-0.374 (inactive)	0.316	-0.0994	1.55	0.342 (inactive)	0.1 (inactive)	2.6 (inactive)	2.08	2.2 (inactive)	-0.111	0.605	1.12	-0.0674
C[N+](C)(C)CCCCNC(=O)[C@@H]1C[C@@H]2C(=O)NCC(=O)N2[C@@H]1c1cccc(OCCO)c1	-0.501	2.04	-0.085	1.05	-0.544	1.22	1.34	-0.53 (inactive)	0.432	0.167	1.39	2.16 (inactive)	-0.823 (inactive)	-1.89 (inactive)	2.47	1.73 (inactive)	-0.0607	1.88	1.14	0.0526
C=CC[C@]1(C(=O)N(C)C)N=C(c2ccc(OCCCO)cc2)O[C@H]1c1ccccc1CN=[N+]=[N-]	0.876	1.42	0.0188	0.548	1.38	1.66	1.15	-2.15 (inactive)	1.43	0.184	1.09	-1.01 (inactive)	-1.1 (inactive)	-1.52 (inactive)	3.01	1.39 (inactive)	0.186	0.0301	0.893	0.188
COCCCN1C(=O)[C@@]2(Cc3ccccc31)c1ccccc1C(=O)N(Cc1ccccc1Cl)[C@H]2c1ccc(CO)cc1	0.218	-0.272	-0.201	-0.273	-0.773	-0.592	-0.983	0.448 (inactive)	0.009	0.0274	0.952	-0.403 (inactive)	-1.49 (inactive)	-1.46 (inactive)	1.22	2.9 (inactive)	-0.226	-1.07	-0.435	-0.0304
CC(C)C(=C=CC[C@@H](O)c1ccc(CO)o1)CCO	-0.416	0.443	0.007	0.768	-0.298	0.632	1.19	0.136 (inactive)	-0.304	0.065	0.821	1.15 (inactive)	-1.09 (inactive)	-0.24 (inactive)	1.28	1.17 (inactive)	-0.237	0.852	0.116	-0.191
COC(=O)C1=CC(c2ccc(CO)cc2)=CC(c2cccs2)N(C)C=C1C(=O)OC (stereo not given)	1.13	0.2	-0.0625	-0.0568	-0.109	1.96	1.29	1.36 (inactive)	0.308	-0.226	0.853	-0.543 (inactive)	-5.22 (inactive)	-0.424 (inactive)	2.88	0.637 (inactive)	0.0094	-0.853	0.302	-0.135
CCCCC(=C=CC[C@H](O)c1cccc(OCCO)c1)CCO	-0.0452	-0.0768	-0.0976	-0.662	-0.854	0.52	0.519	0.125 (inactive)	-0.101	0.0623	-0.19	0.166 (inactive)	-0.486 (inactive)	-1.16 (inactive)	1.33	1.11 (inactive)	-0.12	0.0201	-0.498	-0.268
NCCCCCCNC(=O)[C@@H]1C[C@@H]2C(=O)N[C@@H](Cc3ccccc3)C(=O)N2[C@@H]1c1ccc(O)cc1	1.38	0.757	-0.0715	-0.113	0.179	1.25	1.33	0.611 (inactive)	0.422	-0.265	0.914	-0.507 (inactive)	-1.11 (inactive)	-0.373 (inactive)	1.36	0.792 (inactive)	0.635	0.561	0.164	-0.063
C=C(COC)/C(=C/C[C@H](OC(C)=O)c1ccc(CO)o1)c1cnc2ccccc2c1	-0.17	1.29	-0.0316	0.665	1.4	0.64	1.01	-0.524 (inactive)	0.314	-0.0024	1.41	-0.342 (inactive)	-0.897 (inactive)	-1.06 (inactive)	2.48	1.15 (inactive)	-0.0208	1.55	1.04	-0.0616
CC(C)CCC[C@@H](C)[C@H]1CC[C@@]2(C)C3=C(CC[C@]12C)[C@@]1(C)CC[C@H](OC(=O)CCl)C(C)(C)C1CC3 (stereo not given in full)	-0.503	0.331	-0.0787	0.422	0.753	0.0429	0.59	-0.0513 (inactive)	0.104	-0.0237	-0.132	-0.0688 (inactive)	-0.178 (inactive)	-0.208 (inactive)	0.424	3.26 (inactive)	-0.145	0.44	0.847	0.0143
CCCCCCC#C[Si](O[C@H](c1ccccc1)c1cn(Cc2ccccc2)nn1)(C(C)C)C(C)C	-0.331	-0.0435	0.0339	0.388	0.433	-0.0854	-0.0419	-0.494 (inactive)	0.129	0.243	0.63	-0.501 (inactive)	-1.19 (inactive)	-0.287 (inactive)	0.468	2.25 (inactive)	-0.0153	0.977	0.6	0.0334
C=CC[C@@H](OC(=O)Nc1ccc(SC)cc1)c1ccc(OCCO)cc1	1.15	-0.325	-0.175	-0.932	-1.77	0.767	0.801	4.02 (inactive)	-0.464	-0.251	-0.306	-0.0227 (inactive)	-3.88 (inactive)	0.0294 (inactive)	2.42	1.4 (inactive)	0.214	-1.07	-0.525	-0.204
CC(C)N1C(=O)c2ccccc2[C@@H](C(=O)NCc2ccccc2)[C@@H]1c1ccc(CO)cc1	-0.0604	0.317	-0.0806	-0.723	-0.423	0.844	1.15	-0.331 (inactive)	-0.0768	-0.141	-0.238	0.582 (inactive)	-0.579 (inactive)	1.31 (inactive)	0.979	0.846 (inactive)	-0.109	-0.608	-0.904	-0.273
NCCCCCNC(=O)[C@H]1C[C@H]2C(=O)NCC(=O)N2[C@H]1c1ccc(O)cc1	-0.136	2.22	-0.113	0.847	0.775	1.3	1.22	1.51 (inactive)	0.106	0.154	1.55	0.535 (inactive)	-1.08 (inactive)	1.11 (inactive)	2.16	1.1 (inactive)	-0.0424	1.86	0.906	0.186
NC(=O)N1C(=O)C2C(C1=O)C1C=C(c3ccc(CO)cc3)C2C(C2CC2)N1Cc1cc2c(cc1Br)OCO2 (stereo not given)	0.567	0.778	-0.105	-0.277	-0.204	0.976	0.887	-2.01 (inactive)	0.0417	-0.0237	0.364	-0.779 (inactive)	-3.29 (inactive)	-1.32 (inactive)	1.86	1.19 (inactive)	0.0834	0.176	0.623	-0.0975
CC(C)(C)OC(=O)CC[C@]1(C(=O)NCc2ccccc2)N=C(c2ccc(OCCCO)cc2)O[C@H]1c1ccccc1N=[N+]=[N-]	1.4	1.11	0.231	0.907	1.65	1.91	1.26	1.14 (inactive)	1.62	-0.248	1.55	-0.182 (inactive)	-0.654 (inactive)	2.97 (inactive)	3.41	0.876 (inactive)	0.782	1.69	1.02	0.593
